Reference: PubChem BioAssay AID463173 (ICCB-Longwood Screening Facility, Harvard Medical School, 2010)
Out of some 52,000 compounds screened, about 4,300 (8.3%) were called active. Shown is part of a subset that was picked to be rich in actives. Unmarked numbers belong to inactive results. Cut-off read from the data, not from the text of the source: active = survival mostly below about 52% (no sharp cut-off); inactive = mostly above about 56%.

system: DeltatarO mutant; test: S. aureus survival, RN4220 and DeltatarO strains – OD600, teichoic acid synthesis inhibitors, primary screen (AID 463173); details: S. aureus RN4220 wild type/DeltatarO growth, OD600, 18 h, hits give low values, screened at 18.75 µg/mL (by protocol)

| SMILES | survival |
| --- | --- |
| CCC1CCCCN1C(=O)CCS(=O)(=O)c1cc2c(cc1C)NC(=O)CO2 (stereo unspecified) | 81% |
| CCN(c1ncnc2c1cnn2-c1cc(Cl)ccc1C)C1CCCCC1 | 73% |
| CCOc1ccccc1C(=O)Nc1c(C(=O)Nc2ccc(F)cc2)oc2ccccc12 | 83% |
| COc1ccc(C(=O)NCCn2cc(SCc3ccc(C(F)(F)F)cc3)c3ccccc32)cc1OC | 72% |
| [O-][n+]1onc2c1CCC1N(O)C(c3ccccc3)CC21O (stereo unspecified) | 80% |
| CCCCOc1ccc(CSCCN=C(N)N)cc1 | 1% (active) |
| Cc1ccccc1OC(=O)c1cc(-c2ccc3c(c2)OCCO3)on1 | -1% (active) |
| O=C(c1ccco1)n1nc(-c2ccccc2)nc1NCc1ccc(Cl)cc1 | 91% |
| CCOc1ccc(-n2c(SC(C)C(=O)OC)nc3c([nH]c4ccccc43)c2=O)cc1 (stereo unspecified) | 0% (active) |
| CCCN(CCC)CCCNC(=O)c1sc2nc3n(c(=O)c2c1C)CCC3 | 79% |
| CCSc1nnc2n(-c3ccccc3)c(=O)c3c4c(sc3n12)CCCC4 | 95% |
| CCSc1nc2c([nH]c3ccccc32)c(=O)n1-c1cccc(OC)c1 | 94% |
| COc1cccc(NC(=O)/C(C#N)=C\c2cn(Cc3ccc(Cl)cc3)c3ccccc23)c1 | 77% |
| CCc1ccc(N(CC)C(=O)Cn2c(=O)oc3ccccc32)cc1 | 70% |
| CC(Sc1cn(CCNC(=O)c2ccccc2F)c2ccccc12)c1ccccc1 (stereo unspecified) | 42% (active) |
| CCOC(=O)c1c(Oc2ccc(C(C)=O)cc2)nnc(-c2ccccc2)c1-c1ccccc1 | 67% |
| Cc1cc(NC(=O)CCn2c(=O)c3cccn3c3cccnc32)ccc1Br | 102% |
| COc1ccc(CCNc2nc3cc(OC)c(OC)cc3c3nc(-c4ccccc4)nn23)cc1OC | 93% |
| COc1cc(-c2noc(-c3ccc(N4CCOCC4)c([N+](=O)[O-])c3)n2)cc(OC)c1OC | 66% |

| SMILES | survival |
| --- | --- |
| N#C/C(=C\c1ccc(-c2cc(Cl)ccc2Cl)o1)C(=O)Nc1ccccc1C(=O)O | 37% (active) |
| CN=C1SC(CC(=O)NC)C(=O)N1C (stereo unspecified) | 86% |
| COc1cc(NC(=O)CC2C(=O)N(c3cccc(C)c3)C(=O)N2Cc2ccc(F)cc2)cc(OC)c1 (stereo unspecified) | 94% |
| CCC1CN(C(=O)N2CCC(C(=O)Nc3cc(C)ccc3C)CC2)c2ccccc2O1 (stereo unspecified) | 98% |
| O=C(Cc1ccccc1)Nc1sc2c(c1C(=O)Nc1ccccc1Cl)CCC2 | 34% (active) |
| COC(=O)c1ccc(Cn2nnc3c(=O)[nH]c(C4CCCN(S(=O)(=O)c5cccc(Cl)c5)C4)nc32)cc1 (stereo unspecified) | 94% |
| N#Cc1c(-n2ncnc2-c2ccccc2Cl)sc2c1CCCCC2 | 26% (active) |
| Cc1ccc(S(=O)(=O)c2cn(CC(=O)Nc3ccc(Cl)cc3)c3ccc(F)cc3c2=O)cc1C | 53% |
| CCOC(=O)c1c(-c2ccc(C)cc2C)csc1NC(=O)c1ccccc1Cl | 47% |
| CCCSc1ncc(Cl)c(C(=O)Nc2ccc(CC)cc2)n1 | 42% (active) |
| COc1cc2nc(NCCc3ccccc3)n3nc(-c4cccnc4)nc3c2cc1OC | 118% |
| COc1ccc(OC)c(NC(=O)CSc2cn(CC(=O)N3CCCCCC3)c3ccccc23)c1 | 85% |
| CC(C)c1nnc(NC(=O)c2nc(SCc3ccc(F)cc3)ncc2Cl)s1 | 24% (active) |
| Cc1c(C(=O)NCCc2ccccc2)cccc1-n1cnc2cccnc21 | 75% |
| COc1ccccc1CNc1ccc(-c2nc(-c3ccco3)no2)cc1[N+](=O)[O-] | 45% |
| Cc1ccc(-n2nc3c(N4CCC(C(=O)NC5CCCCC5)CC4)nnc(C)c3c2C)cc1 | 81% |
| CCOC(=O)c1ccc(NC(=O)Cn2c(=O)cc(C)c3c(C)nn(-c4ccc(CC)cc4)c32)cc1 | 71% |
| COc1ccc(S(=O)(=O)N(CC(=O)Nc2cccnc2)c2ccc(Cl)cc2)cc1 | 30% (active) |
| CCOc1ccccc1N1CC(c2nc3ccccc3n2CCOc2ccc(C(C)(C)C)cc2)CC1=O (stereo unspecified) | 62% |

| SMILES | survival |
| --- | --- |
| COc1ccc(CC(=O)Nc2ccc(-c3nc4ccccc4s3)c(C)c2)cc1 | 69% |
| Cc1cccc(Cn2c(-c3cccc(Br)c3)nc3ccccc32)c1 | 122% |
| CC(Oc1ccccc1)C(=O)Nc1nnc(S(=O)(=O)N2CCCCCC2)s1 (stereo unspecified) | 50% |
| CCCCOc1ccc(C(=O)N(Cc2ccco2)Cc2ccco2)cc1 | 94% |
| CC(C)CCOc1ccc(Cn2c(=O)sc3ccccc32)cc1 | 0% (active) |
| Cc1cc(C)cc(OCC(=O)Nc2nc(-c3ccc(F)cc3)ns2)c1 | 89% |
| COc1ccc(CCCc2nnc(SCC(=O)Nc3ccc(OC)cc3)o2)cc1 | 65% |
| CCc1ccc(C(=O)CSc2nc(-c3ccccc3)nc3c2CCCC3)cc1 | 60% |
| CCOc1ccc(NC(=O)c2cc(=O)c3cc(CC)ccc3o2)cc1 | 57% |
| CCOc1ccc(Nc2nc3ccccc3c3nnc(CC)n23)cc1 | 62% |
| CCOc1ccc(CCNC(=O)c2sc3nc4n(c(=O)c3c2C)CCCC4)cc1 | 75% |
| CCOc1cccc(C(=O)Nc2nc3c(s2)CC(C(C)(C)C)CC3)c1 (stereo unspecified) | 77% |
| O=C(Nc1cc2c(cc1C(=O)c1ccc(Br)cc1)OCCO2)c1ccc(Cl)cc1 | 102% |
| COc1ccccc1NC(=O)CN1C(=O)c2cccc3cccc1c23 | 62% |
| CC(=O)N1c2c(cc(Br)cc2S(=O)(=O)Nc2ccc(OC(F)(F)F)cc2)CC1C (stereo unspecified) | 66% |
| Cc1ccc(-n2ncc(C(=O)NC3CCCCC3)c2C2CCN(C(=O)OC(C)(C)C)CC2)cc1 | 116% |
| O=C(NC1CC(=O)N(c2cccc(F)c2)C1)c1ccc(Br)o1 (stereo unspecified) | 101% |
| Cc1cccc(CSc2nc3cc(C(=O)NC4CCCC4)ccc3c(=O)n2Cc2ccccc2)c1 | 69% |
